According to PubChem BioAssay:
Entries with a potency or affinity are not part of this list. Values without a mark were called inactive. No rule for the calls is given here.

Assay: A2780 cell killing – plate reader, dry powder samples, cytotoxicity control, dose response (AID 743046);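 also: 0% = neutral control wells and -100% = cytotoxic reference compound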
Conditions: A2780 ovarian cancer cytotoxicity; series mostly up to 35 µM; activity change, negative = cytotoxicity: at the top concentration

| SMILES | activity change, negative = cytotoxicity [%] |
| --- | --- |
| COc1ccc2c3c([nH]c2c1)[C@H](CO)N(C(=O)Nc1cccc(F)c1)CC31CCN(S(=O)(=O)c2cccc(C)c2)CC1 | 2.04 |
| COc1ccc(-c2ccc3c(c2)[C@@H]2[C@@H](CCN2S(=O)(=O)c2ccc(OC)cc2)[C@@H](CO)N3C)cc1 | -13.1 |
| C[C@@H]1CN([C@H](C)CO)C(=O)c2cc(NC(=O)Nc3ccccc3)ccc2O[C@@H](C)CCCCO[C@@H]1CN(C)CC1CCCCC1 | 8.9 |
| C[C@@H]1CN([C@H](C)CO)C(=O)CCCn2cc(nn2)CO[C@H]1CN(C)C(=O)Nc1ccc(-c2cccs2)cc1 | 1.35 |
| C[C@H](CO)N1C[C@H](C)[C@H](CN(C)S(=O)(=O)c2ccc(Cl)cc2)OCCCC[C@H](C)Oc2ccc(NS(=O)(=O)c3ccc(Cl)cc3)cc2C1=O | -9.24 |
| C[C@H]1CCCCO[C@H](CN(C)Cc2ccc(C(F)(F)F)cc2)[C@@H](C)CN([C@@H](C)CO)C(=O)c2cc(NS(=O)(=O)c3ccc(F)cc3)ccc2O1 | -10.4 |
| Cc1cccc(S(=O)(=O)N2CC[C@@H]3[C@H](CO)N(C)c4ccc(-c5ccc(C#N)cc5)cc4[C@@H]32)c1 | 27.2 |
| C[C@@H]1CCCCO[C@@H](CN(C)C(=O)c2ccccc2)[C@H](C)CN([C@H](C)CO)C(=O)c2cc(NC(=O)Nc3ccc(C(F)(F)F)cc3)ccc2O1 | -11.7 |
| C[C@H]1CN([C@@H](C)CO)S(=O)(=O)c2ccc(C#Cc3ccc(F)cc3)cc2O[C@@H]1CN(C)C(=O)NC1CCCCC1 | -6.02 |
| C[C@@H]1CCCCO[C@H](CN(C)Cc2ccccc2)[C@@H](C)CN([C@@H](C)CO)C(=O)c2cc(NC(=O)Nc3ccc(C(F)(F)F)cc3)ccc2O1 | -24.3 |
